Consider 83 compounds from PubChem BioAssay AID1259415 (National Center for Advancing Translational Sciences (NCATS), 2018).

Out of some 410,000 compounds screened, about 18,000 (4.4%) were called active. About 7% were inconclusive and are not listed. The entries come from a sample that favours actives as a whole. Unmarked numbers belong to inactive results. Cut-off read from the data, not from the text of the source: active = activity change below about -60%; inconclusive = no clear call, values can overlap the other calls; inactive = above about -39%.
% is set by controls: 0 for no effect and ±100 for the full control effect.

This experiment is described as follows: qHTS Assay for inhibitors of the human cytomegalovirus (HCMV). The settings on record: HFF cells, HCMV-luciferase reporter, 72 h; at 57.5 µM; active compounds read low. Put shortly: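 After 16 h attachment at 37C, HFF cells received test compound and HCMV-luciferase (1 PFU/cell); reporter luminescence read 72 h later, data normalized against buffer-only and known inhibitor Salinomycin.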
Background: Quantitative high-throughput screening tests each substance at several concentrations.
For the compound `CCCCn1c(=N)c(S(=O)(=O)c2ccccc2)cc2c(=O)n3cccc(C)c3nc21`, the activity change, negative = inhibition was 12.5%.

Turning to `Cc1ccc(S(=O)(=O)N(Cc2nc(-c3ccc(Cl)cc3)no2)C2CCCCC2)cc1`, the activity change, negative = inhibition is -16.3%.

With `COc1cc(Cl)c(C)cc1NC(=O)CCc1nc2cccnc2n1Cc1cccs1`, the activity change, negative = inhibition was 11%.

On to `CCOC(=O)C(Cc1ccccc1)NC(=O)CCc1c(C)nc2c(c(C)nn2-c2ccc(C)c(C)c2)c1C` (stereo not drawn), for which the activity change, negative = inhibition was 35.7%.

Consider `Cc1ccn(CC(=O)NC2CCCN(Cc3ccccc3F)C2)n1` (stereo not drawn), for which the activity change, negative = inhibition is -8.34%.

In the case of `O=C1CCCc2cc(S(=O)(=O)N3CCCC(C(=O)NCc4ccccc4)C3)ccc2N1` (stereo not drawn), the activity change, negative = inhibition was -3.71%.

`O=C(Nc1ccc2nc(SCC(=O)N3CCCc4ccccc43)sc2c1)c1ccc(F)cc1`: the activity change, negative = inhibition is -5.14%.

Regarding `Cn1nnnc1SCCNCc1ccc(Cl)c(Cl)c1`, the activity change, negative = inhibition was 6.59%.

`CC1CCN(Cc2nc3c(c(=O)n(C)c(=O)n3C)n2CCc2ccccc2)CC1`: the activity change, negative = inhibition was -62.3% (active).

Turning to `COC(=O)C1=C(c2ccccc2)c2ccccc2S(=O)(=O)N1CC(=O)Nc1ccccc1C(F)(F)F`, the activity change, negative = inhibition is -5.56%.

For `COc1ccccc1NC(=O)c1sc2nc(C)c(C(=O)Nc3ccc(Cl)cc3)c(-c3ccc(Br)cc3)c2c1N`, the activity change, negative = inhibition is -104% (active).

Regarding `OCCCNc1nccc(-c2cc(Nc3cccc(Cl)c3)ncn2)n1`, the activity change, negative = inhibition is -97.8% (active).

Take `CCn1c(CNC(=O)c2ccccc2)nnc1SCC(=O)N1CCN(c2ccccc2)CC1`: the activity change, negative = inhibition was -25.6%.

For the compound `Cc1ccc(/C=N/NC(=O)C2=NNC(c3ccccc3)(c3ccccc3)C2)c(O)c1`, the activity change, negative = inhibition is -93.6% (active).

For `COC(=O)c1ccccc1NS(=O)(=O)c1ccc2c(c1)CCCN2C(C)=O`, the activity change, negative = inhibition is -2.94%.

As to `COc1cc(NS(=O)(=O)c2ccc3ccccc3c2)c2ncccc2c1`, the activity change, negative = inhibition is -79.8% (active).

As to `O=C(CCNC(=O)c1ccc([N+](=O)[O-])cc1)Nc1ccccc1N1CCOCC1`, the activity change, negative = inhibition was -0.0167%.

With `Cc1cc(C)n(CCNCc2c(C(=O)N3C[C@@H](C)O[C@@H](C)C3)nc3ccc(Cl)cn23)n1`, the activity change, negative = inhibition was 18.2%.

Consider `CCn1ccnc1CN(C)C(=O)c1cc(COc2ccc(Cl)cc2OC)on1`, for which the activity change, negative = inhibition was 1.37%.

Regarding `Cn1c(=O)c2c(SCC(=O)NCC3CCCO3)nc(-c3ccccc3F)nc2n(C)c1=O` (stereo not drawn), the activity change, negative = inhibition is -4.16%.

Turning to `CCOC(=O)c1cc2c(=O)n3ccccc3nc2n(Cc2ccco2)c1=NC(=O)c1ccc(F)cc1`, the activity change, negative = inhibition is -0.814%.

In the case of `Cc1ccc(C(=O)Nc2cc3c(cc2N2CCCC2)n(C)c(=O)c(=O)n3C)cc1`, the activity change, negative = inhibition is 0.153%.

For `Cc1cccc2c1-c1sc(C(=O)Nc3ccc(F)cc3F)cc1CO2`, the activity change, negative = inhibition is -12.8%.

`COc1cccc(CCNC(=O)c2cccc(NC(=O)C3=C(C)OCCS3)c2)c1`: the activity change, negative = inhibition is -34.7%.

For `CCCOc1ccc(C(=O)C(CCC(CNCC)C(=O)c2ccc(OCCC)cc2)CNCC)cc1` (stereo not drawn), the activity change, negative = inhibition is -96.5% (active).

For the compound `COc1ccc2oc(=O)c(-c3cn4c(n3)sc3cc(OC)ccc34)cc2c1`, the activity change, negative = inhibition was -16.2%.

Turning to `Cc1ccccc1NCC(=O)N/N=C\c1ccc([N+](=O)[O-])s1`, the activity change, negative = inhibition was -78.2% (active).

On to `C=CCOC(=O)C1=C[C@@H](c2ccccc2)C[C@@H](OCc2ccc(CO)cc2)O1`, for which the activity change, negative = inhibition is -2.26%.

For `COc1cc(OC)cc(-c2nc3nc(C)c(CCC(=O)Nc4ccccc4)c(C)n3n2)c1`, the activity change, negative = inhibition was 4.64%.

As for `Clc1ccc(Cn2ncc3c(NCc4cccnc4)ncnc32)cc1`, the activity change, negative = inhibition is -72.2% (active).

With `COc1ccc(-c2c(C#Cc3ccccc3)c3ccccc3n2C)cc1`, the activity change, negative = inhibition was -78.4% (active).

For the compound `COc1ccc2[nH]c3c(c2c1)CCN1C(=O)C(CC(=O)NCc2cccc(C(F)(F)F)c2)C[C@H](C(=O)N2CCOCC2)[C@@]31C` (stereo partly drawn), the activity change, negative = inhibition was -2.74%.

Regarding `Cc1cc(C)nc(NS(=O)(=O)c2ccc(NC(=O)c3cc(=O)c4ccc(C)c(C)c4o3)cc2)n1`, the activity change, negative = inhibition was -4.22%.

Consider `O=C1OC(C(=O)Nc2cccc(Br)c2)Cc2ccccc21` (stereo not drawn), for which the activity change, negative = inhibition was 7.91%.

Take `CCOC(=O)c1ccc(NC(=O)c2c(NCc3cccs3)sc3c2CCCC3)cc1`: the activity change, negative = inhibition was -7.9%.

As to `COc1ccc([N+](=O)[O-])cc1NCC(=O)c1ccc(C)cc1`, the activity change, negative = inhibition is 23.3%.

On to `O=C(CCl)Nc1cccc(CP(=O)(c2ccccc2)c2ccccc2)c1`, for which the activity change, negative = inhibition is -108% (active).

On to `O=C(COc1ccc2ccc(=O)oc2c1)NCC(O)c1ccccc1` (stereo not drawn), for which the activity change, negative = inhibition is -6.86%.

Consider `O=C(CN(c1ccc2c(c1)OCCO2)S(=O)(=O)c1ccccc1)Nc1ccc2c(c1)OCO2`, for which the activity change, negative = inhibition was -86.6% (active).

Take `CCOC(=O)c1cccc(NC(=O)c2ccc(F)cc2F)c1`: the activity change, negative = inhibition was 17.1%.

Take `Cc1ccc(N(CC(=O)NC2CCCCC2)C(=O)CCCC(=O)Nc2ccccn2)c(C)c1`: the activity change, negative = inhibition was 0.377%.

On to `O=C(Nc1cccc(S(=O)(=O)N2CCCC2)c1)c1cncc(Br)c1`, for which the activity change, negative = inhibition was -5.81%.

On to `CCCNS(=O)(=O)c1ccc(CCC(=O)N2CCCC2)cc1`, for which the activity change, negative = inhibition is -28.5%.

Regarding `CNS(=O)(=O)c1cccc(C(=O)NC2CCCc3ccccc32)c1` (stereo not drawn), the activity change, negative = inhibition is -19.2%.

Consider `Cc1noc(/C=C/N(C)C)c1S(=O)(=O)N1CCCC(C(=O)Nc2cccc(F)c2)C1` (stereo not drawn), for which the activity change, negative = inhibition was 4.81%.

In the case of `C=CCn1c(SCC(N)=O)nnc1-c1cc2c(s1)CCC(CC)C2` (stereo not drawn), the activity change, negative = inhibition is -11.3%.

For `COc1cccc(-c2nc(CS(=O)(=O)CC(=O)N3CCN(c4cc(C)ccc4C)CC3)c(C)o2)c1`, the activity change, negative = inhibition was -75.7% (active).

As to `CCc1ccc(NC(=O)c2cc(S(=O)(=O)NC3CCCCCC3)ccc2F)cc1`, the activity change, negative = inhibition is -39.6%.

On to `CCOc1ccc(N2C(=O)CC(N(CCc3ccc(OC)c(OC)c3)C(=S)Nc3ccccc3)C2=O)cc1` (stereo not drawn), for which the activity change, negative = inhibition was -67.5% (active).

As for `C=Cn1cc[n+](CC(=O)c2ccc(OC)c(OC)c2)c1`, the activity change, negative = inhibition was -10.4%.

Take `COc1ccc(-c2nn(CC(=O)NC3CCCC3)c3c2cnc2ccc(F)cc23)cc1`: the activity change, negative = inhibition was 35.7%.

Consider `CCN(Cc1ccccc1)Cc1c(O)ccc2c(=O)c(-c3ccc(Cl)cc3Cl)coc12`, for which the activity change, negative = inhibition is 1.81%.

Regarding `O=C1C=C[C@]23OCCC[C@@]2(CCCO)CCCC3=C1`, the activity change, negative = inhibition is -2.29%.

In the case of `CC(C)CCN(C(=O)c1csnn1)C(C(=O)NC1CCCC1)c1ccccc1` (stereo not drawn), the activity change, negative = inhibition is 19.1%.

Take `CCOC(=O)c1c(C)[nH]c(CCC(=O)Nc2ccc(OC)c(OC)c2)c1C`: the activity change, negative = inhibition was 41.8%.

With `Cc1cccc(NC(=O)N2CCCCCC2)c1C`, the activity change, negative = inhibition was 57.9%.

For `O=Nc1c(O)cc(O)c2ccccc12`, the activity change, negative = inhibition was 13.3%.

Take `O=c1cc(O)c(-c2cccc(C(F)(F)F)c2)c(Cl)[nH]1`: the activity change, negative = inhibition was -14.8%.

Regarding `COCCNC(=O)c1ccc2c(c1)N(Cc1cccc(Cl)c1)C(=O)c1ccccc1S2(=O)=O`, the activity change, negative = inhibition was 5.49%.

On to `COc1cccc(OC)c1C(=O)OCC(=O)/C(C#N)=C(\C)N`, for which the activity change, negative = inhibition is -27.5%.

Take `CCOC(=O)Cn1c(CN(Cc2ccccc2)Cc2ccccc2)nc2c1c(=O)[nH]c(=O)n2C`: the activity change, negative = inhibition is 31.2%.

As for `COc1ccccc1N1CCC(N2CCN(CC(C)(C)C)C(CCO)C2)CC1` (stereo not drawn), the activity change, negative = inhibition was 33.4%.

`CCOc1ccc(S(=O)(=O)N2CCCCC2)cc1NC(=O)CN1CCCC1c1cccs1` (stereo not drawn): the activity change, negative = inhibition is -90% (active).

Regarding `N#Cc1ccccc1NC(=O)COc1c(Br)cc(Br)c2cccnc12`, the activity change, negative = inhibition was 85.2%.

As for `CCCC12CN3CC(CCC)(CN(C1)C3c1c[nH]c3ccc(OC)cc13)C2=O` (stereo not drawn), the activity change, negative = inhibition was 14%.

Take `CC(Nc1ccc(-c2nc(-c3ccco3)no2)cc1[N+](=O)[O-])c1ccccc1` (stereo not drawn): the activity change, negative = inhibition was 41.2%.

Take `Cc1ccc2c(c1)c1ncnc(N3CCc4ccccc4C3)c1n2C`: the activity change, negative = inhibition is 110%.

On to `CC1=C(c2ccc(Cl)cc2)S(=O)(=O)N=C1N1CCN(c2cc(C)ccc2C)CC1`, for which the activity change, negative = inhibition is 8.61%.

`Cn1sc(=O)c2cc(S(=O)(=O)NC3CC3)ccc21`: the activity change, negative = inhibition was -82.6% (active).

As to `O=C(NCCCO)c1nn(-c2ccc(Cl)cc2)nc1CO`, the activity change, negative = inhibition was -7.65%.

For the compound `Cc1cc(=O)oc(C)c1C(=O)Nc1cnc2ccccc2c1`, the activity change, negative = inhibition was 38.4%.

In the case of `Cc1cc(NC(=O)CCC(=O)N(c2cccc(F)c2)C(C(=O)NC2CCCC2)c2ccncc2)no1` (stereo not drawn), the activity change, negative = inhibition is -19.9%.

Consider `COC(=O)c1ccc(NC(=O)c2cc3c(CO)cnc(C)c3oc2=Nc2cccc(C(N)=O)c2)cc1`, for which the activity change, negative = inhibition is -2.9%.

As to `Cc1ccc(NC(=O)c2cn3c4c(ccc(Cl)c4c2=O)OC(C)C3)cc1C` (stereo not drawn), the activity change, negative = inhibition was 0.532%.

For `CC1(C)CC(=O)C=C(c2ccc(Cl)c(C(F)(F)F)c2)C1`, the activity change, negative = inhibition was -4.75%.

Consider `Cc1ccc(/C=C/C(=O)Nc2ccc([N+](=O)[O-])c(NC(=O)/C=C/c3ccc(C)o3)c2)o1`, for which the activity change, negative = inhibition is -77% (active).

Take `Cc1ncsc1CCCl`: the activity change, negative = inhibition was -26.8%.

On to `CCN(C(=O)COC(=O)c1cc(NS(=O)(=O)c2ccc(Cl)c([N+](=O)[O-])c2)ccc1O)C1CCCCC1`, for which the activity change, negative = inhibition is -23%.

Consider `CCN(CC)CCn1c(=S)[nH]c2ncccc2c1=O`, for which the activity change, negative = inhibition is -27.4%.

For the compound `O=C(Nc1nnc(C2=COCCO2)o1)c1ccc([N+](=O)[O-])s1`, the activity change, negative = inhibition is -20.1%.

In the case of `CCOc1ccc(NC(=O)CC2C(=O)N(c3cccc(OC)c3)C(=O)N2C2CCCCC2)cc1` (stereo not drawn), the activity change, negative = inhibition was 7.53%.

With `Cc1[nH]c(C)c(S(=O)(=O)N2CCN(c3cccc(C(F)(F)F)c3)CC2)c1C(=O)N1CCCCC1`, the activity change, negative = inhibition is -80.2% (active).

With `CCCCC(=O)Nc1ccc(C(=O)Nc2cc(C(F)(F)F)ccc2Cl)cc1`, the activity change, negative = inhibition was -64% (active).
